# VP16 counter – counter-screen for ROR gamma inhibitors: Gal4-VP16 reporter; Drosophila S2 Gal4-VP16 UAS-luciferase, luminescence, 20 h; Potency, µM (top dose mostly 53.6 µM), actives largely listed as inhibitors; 3.5% of 310,000 active; AID 2546;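 also: Gal4-VP16 expression switched on by copper sulfate through the metallothionein promoter; nearly all actives have a fitted effect of over 50% in size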
# TGFb inhibitor – blocks TGF-b signaling; HepG2 CAGA-GFP TGF-b/SMAD3 reporter, GFP fluorescence, 18 h; TGF-beta stimulated, 500 pg/mL final; Potency, µM (doses to about 46.1 µM), most hits filed as inhibitors; 1.2% of 410,000 active; AID 588855; also: nearly all actives have a fitted effect of over 65% in size
#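 TGF-beta reporter screen: HEPG2 CAGA-GFP, 1% FBS, 500 pg/mL TGF-beta final, 18 h; per-cell GFP summed per well; curves fitted and categorized by class.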
# HepG2 tox – kills HepG2 cells in TGF-b inhibitor counter-screen; HepG2 CAGA-GFP viability, ATP luminescence, 18 h; Potency, µM (top dose mostly 46.1 µM), actives largely listed as cytotoxic; 0.76% of 410,000 active; AID 588856
#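 CellTiter-Glo luminescence gave cytotoxicity after 18 hours at 37 degrees C. The cells were HepG2 CAGA-GFP in 1% FBS DMEM, stimulated with 500 pg/mL TGF-beta after compound addition. %Activity was normalised to no-cell wells (complete cell-killing) and DMSO (no toxicity), and curves were fitted and classified.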
# ATXN viability – viability counter-screen for ATXN expression inhibitors; S2 cells (HEK-293 line with an ATXN2-luciferase reporter) viability, CellTiter-Fluor protease fluorescence, 24 h; Potency, µM (doses to about 56.7 µM), hits mostly cytotoxic; 0.49% of 400,000 active; AID 651635; also: nearly all actives have a fitted effect of over 40% in size
# RORgamma inh – ROR gamma (mouse) transcription inhibition; P51450; Drosophila S2 Gal4-RORgamma UAS-luciferase reporter, 20 h; Potency, µM (titrated, usually from 53.6 µM), usual class: inhibitors; 5.4% of 310,000 active; also: nearly all actives have a fitted effect of over 60% in size
# Target sequence (P51450 whole entry, looked up, the tested form may be a part): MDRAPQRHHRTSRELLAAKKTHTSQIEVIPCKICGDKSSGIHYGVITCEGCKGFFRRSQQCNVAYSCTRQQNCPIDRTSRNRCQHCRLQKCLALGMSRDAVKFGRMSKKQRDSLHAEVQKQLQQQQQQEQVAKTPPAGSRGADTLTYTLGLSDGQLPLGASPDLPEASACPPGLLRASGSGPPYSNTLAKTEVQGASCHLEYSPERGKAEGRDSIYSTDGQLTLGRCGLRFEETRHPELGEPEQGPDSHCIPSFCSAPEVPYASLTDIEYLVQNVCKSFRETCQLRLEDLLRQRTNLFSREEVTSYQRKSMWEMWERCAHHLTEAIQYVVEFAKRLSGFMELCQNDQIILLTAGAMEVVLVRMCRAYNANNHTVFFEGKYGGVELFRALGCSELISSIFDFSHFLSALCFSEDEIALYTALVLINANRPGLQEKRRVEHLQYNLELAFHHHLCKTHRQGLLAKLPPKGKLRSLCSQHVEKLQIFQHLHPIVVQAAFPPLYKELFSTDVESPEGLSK
#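 A Gal4/UAS one-hybrid system in insect cells: metallothionein-promoter Gal4–ROR gamma fusion plus Photinus luciferase reporter. Copper sulfate 700 uM final, 20 hr ambient incubation, luminescent detection after 10 min with reagent.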
# ATXN2 expr inh – inhibitors of ATXN2 expression | Potency, µM (highest dose often 57 µM), hits mostly inhibitors | HEK-293 ATXN2-luciferase reporter, luminescence, 24 h | 0.72% of 360,000 active; also: nearly all actives have a fitted effect of over 55% in size
#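 qHTS (up to 57 uM final) was run with 24 h compound exposure of reporter cells at 37 °C. Each well was multiplexed: SteadyGlo luminescence measured ATXN2-luciferase expression after a fluorogenic Gly-Phe-AFC viability readout (25 uM final).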
# A number is an active result; – = inactive; ? = inconclusive; · = no result shown; ! = not active in a repeat; [ ] = remark or other dose. This is a sample that favours compounds with a hit; in the whole collection about 6.1% have one here. Calls follow the shape of the dose curve; as a rule, active = well fitted curve in the direction sought with a large enough effect; inconclusive = small, poorly fitted or top-dose-only effect, or another doubt; inactive = no such curve, though single readings can be large; an effect the other way counts as inactive or inconclusive.
SMILES,VP16 counter,TGFb inhibitor,HepG2 tox,ATXN viability,RORgamma inh,ATXN2 expr inh
COc1ccc(NC(=S)N2CCC(Cc3ccccc3)CC2)cc1,?,–,–,–,8.9µM,–
CC(=O)n1cc(CO)c2ccccc21,–,–,–,–,–,–
O=C(NCCc1cscn1)C1CCC(=O)N(Cc2ccc(Cl)cc2)C1 (configuration not stated),?,–,–,–,20µM,–
Cc1ccc(C)c(N2CCN(C(=O)CN3C(=O)COc4ccc(S(=O)(=O)N5CCCC5)cc43)CC2)c1,·,–,–,–,·,–
COc1ccc(Cl)cc1C(=O)Nc1ccccc1N1CCN(C(=O)C(C)C)CC1,–,–,–,?,–,22µM
CC(C)(C)OC(=O)[C@H](Cc1ccccc1)NC(=O)c1[nH]cnc1C(=O)N[C@@H](Cc1ccccc1)C(=O)OCc1ccccc1,?,?,–,?,7.08µM,–
Cc1ccccc1NC1=C/C(=N\S(=O)(=O)c2cccs2)c2ccccc2C1=O,5.6µM,?,3.2µM,6.3µM,4µM,7.9µM
CC(Nc1oc(-c2ccc(COc3ccccc3)o2)nc1C#N)c1ccccc1 (configuration not stated),·,?,11µM,?,·,?
O=[N+]([O-])c1ccc(N=Nc2ncc[nH]2)cc1,6.3µM,–,–,1.3µM,7.1µM,·
CSc1ccc(/C=N/NC(=O)CNc2cccc3ccccc23)cc1,?,–,–,–,35µM,–[11.3 µM]
Cc1cc(OCC(=O)N[C@@H](Cc2ccccc2)c2nc3ccccc3[nH]2)ccc1Cl,?,–,–,–,20µM,–
O=c1cc(N2CCOCC2)oc2c(-c3cccc4c3sc3ccccc34)cccc12,·,·,·,·,·,–
CC(C)[C@H]1COCCS(=O)(=O)N1Cc1cccc([N+](=O)[O-])c1,·,–,–,·,·,·
CCc1ccccc1NC(=O)C1CCCN(c2cnccn2)C1 (configuration not stated),·,–,–,–,·,–
CCC(=O)c1ccc(OCc2ccccc2)c(OC)c1,–,–,–,–,?,–
O=C(NNC(=O)c1ccccc1OCc1ccccc1)c1ccccc1O,11µM,–,–,–,6.3µM,?
O=C1NC(c2ccccc2Cl)=N/C1=C/c1ccco1,?,?,18µM,–,–,–
COc1cccc(CNC(=O)c2cccc(N3CCCS3(=O)=O)c2)c1,·,–,–,–,·,–
CCc1ccc(OCC(O)CN2CCN(c3ccccc3)CC2)cc1 (configuration not stated),–,–,–,–,–,–
COCC(=O)Nc1cc(C(=O)N2CCN(c3ccccc3)CC2C)c2c(c1)nc(-c1ccncc1)n2C (configuration not stated),·,·,·,–,·,·
CC(C)Cn1c(=O)c2ccccc2n2c(CCC(=O)Nc3ccc(F)cc3)nnc12,·,–,–,·,·,·
CCOC(=O)c1sc(NC(=O)c2nc(SCC)ncc2Cl)c(C(=O)OCC)c1C,·,–,–,–,·,–
CCOC(=O)c1cccc(NC(=O)Nc2c(C)n(C)n(-c3ccccc3)c2=O)c1,·,–,–,–,·,–
c1ccc(Nc2nc(-c3ccoc3)nc3ccccc23)cc1,–,·,·,·,?,·
C/C(=N\NC(N)=S)c1ccccc1,–,–,–,–,–,–
SMILES,VP16 counter,TGFb inhibitor,HepG2 tox,ATXN viability,RORgamma inh,ATXN2 expr inh
Cc1ccc(CCNc2ncnc3onc(C)c23)cc1,·,–,–,?,·,–
O=C(NC(=S)N1CCN(C/C=C/c2ccccc2)CC1)c1ccc(Cl)nc1,0.316µM,–,–,–,0.112µM,–
Oc1ccc(Cl)cc1N=Nc1ccccc1,–,–,–,–,–,·
O=C(CCn1c(=O)c2cccn2c2cccnc21)N1CCN(c2ccccc2)CC1,·,–,–,·,·,·
O=C(NCCc1csc2nc(-c3ccccc3F)nn12)C(=O)Nc1cc(F)ccc1F,·,–,–,–,·,–
O=C(Cc1ccc(Cl)cc1)Nc1nc2ccccc2[nH]1,7.1µM,–,–,–,0.28µM,–

# Bioassay records: PubChem, National Center for Advancing Translational Sciences (NCATS)
